From PubChem BioAssay (NCI) come the findings set out here.

Experiment [1] can be described thus: NCI Yeast Anticancer Drug Screen. Data for the rad50 strain (AID 155).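 Further: 0% = growth of vehicle-only cultures of the same strain.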 The settings on record: S. cerevisiae rad50 strain growth inhibition; at 50.0 µM; stronger effect = higher value. The procedure, abridged:
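Relative growth inhibition (compound vs vehicle) was measured in yeast with a defined repair-gene alteration.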

A short description of experiment [2]: NCI Yeast Anticancer Drug Screen. Data for the mec2-1 strain (AID 157). The settings on record: S. cerevisiae mec2-1 strain, at 50.0 µM, stronger effect = higher value. The procedure, abridged: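 Mutant yeast (mec2-1) grown with compound; growth inhibition relative to vehicle control reported.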
Experiment [3] can be described thus: NCI Yeast Anticancer Drug Screen. Data for the sgs1 mgt1 strain (AID 161).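 Further: 0% = growth of cultures given vehicle only.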 The settings on record: S. cerevisiae sgs1 mgt1 strain, at 50.0 µM, stronger effect = higher value. The procedure, abridged:
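Percent growth inhibition was derived by comparing compound-exposed mutant yeast with vehicle-exposed cultures. The strain carries alterations in DNA damage repair.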

The nature of experiment [4]: NCI Yeast Anticancer Drug Screen. Data for the cln2 rad14 strain (AID 165).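 Further: 0% = growth equal to vehicle treated cultures.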 The settings on record: S. cerevisiae cln2 rad14 strain, at 50.0 µM, stronger effect = higher value. The procedure, abridged: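 Readout is yeast growth inhibition versus vehicle-treated controls, using a strain with cln2 and rad14 alterations exposed to compound.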
A short description of experiment [5]: NCI Yeast Anticancer Drug Screen. Data for the bub3 strain (AID 167). The settings on record: S. cerevisiae bub3 mutant strain, at 50.0 µM, stronger effect = higher value. A digest of the protocol:
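Screening used yeast with an engineered genetic alteration affecting cell cycle control. Compound-exposed cultures were compared with vehicle cultures, and reduced growth was taken as inhibition.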

The nature of experiment [6]: NCI Yeast Anticancer Drug Screen. Data for the mlh1 rad18 strain (AID 175). The settings on record: S. cerevisiae mlh1 rad18 strain growth inhibition; at 50.0 µM; stronger effect = higher value. The procedure, abridged:
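Genetically defined yeast (DNA repair-deficient) exposed to compounds; growth inhibition determined relative to vehicle.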

Structures are written as SMILES. The panel holds about 79,000 compounds, 15% with a hit somewhere; the sample as a whole holds those more often. A number with no mark means an inactive call. Active and inactive are the calls of the source. No stated cut-off is given here; in the data, active means growth inhibition above about 70%; inactive means the rest.

Take `O=C1CCCCCCCCCCC1`: the growth inhibition in experiment [1] is -8.1%; in experiment [2] it was -62.7%; in experiment [3] it was -17.6%; in experiment [4] it was 15.2%; in experiment [5], -17.1%; in experiment [6] it was 3.1%.

In the case of `CC(=O)C(C)(C)OC(=O)COc1ccc(Cl)cc1`, the growth inhibition in experiment [1] was -39%; in experiment [2] it was -2.75%; in experiment [3] it was -9.45%; in experiment [4], 43.4%; in experiment [5], 32.3%; in experiment [6], -24.6%.

Consider `O=S(O)OS(=O)O`, for which the growth inhibition is -5.95% in experiment [1]; -19.4% in experiment [2]; -15.6% in experiment [3]; -0.4% in experiment [4]; 18.9% in experiment [5]; -13.3% in experiment [6].

`Cc1cc(C)c(-c2cc(C(O)C3OC4OC(C)(C)OC4C3O)on2)c(C)c1` (stereo not given): the growth inhibition in experiment [1] is 15.3%; in experiment [2] it was -0.9%; in experiment [3], -1.3%; in experiment [4], 9.25%; in experiment [5] it was 0.8%; in experiment [6], 0.3%.

`O=S(=O)(OCCCCCCCCCCOS(=O)(=O)c1ccc(Cl)cc1)c1ccc(Cl)cc1`: the growth inhibition is -7.6% in experiment [1]; -3.6% in experiment [2]; -3.6% in experiment [3]; 8.6% in experiment [4]; -5.3% in experiment [5]; -4.55% in experiment [6].

Take `CCCCCC(=O)NC(=S)Nc1nn[nH]n1`: the growth inhibition was -38.8% in experiment [1]; -50.7% in experiment [2]; -39.1% in experiment [3]; -8.4% in experiment [4]; -25.3% in experiment [5]; -47.1% in experiment [6].

With `O=c1oc2ccccc2[n+]([O-])c1-c1ccccc1`, the growth inhibition is -9.9% in experiment [1]; -10.8% in experiment [2]; -9.35% in experiment [3]; 16.9% in experiment [4]; -18.8% in experiment [5]; -17.9% in experiment [6].

`N/C(CC/C(N)=N\O)=N\O`: the growth inhibition in experiment [1] is -1.95%; in experiment [2], -15.8%; in experiment [3] it was -11.2%; in experiment [4], -4.9%; in experiment [5] it was 1.1%; in experiment [6] it was -1.7%.

On to `C=C1C(=O)C23C(O)CC4C(C)(C)[C@@H](OC(C)=O)CCC4(C)[C@]2(O)CCC1[C@@H]3O` (stereo not given in full), for which the growth inhibition in experiment [1] was 46.8%; in experiment [2], 48.9%; in experiment [3], 44.9%; in experiment [4], 40.1%; in experiment [5], 70.5% (active); in experiment [6] it was 67%.

As for `CN1C2=C(CC3=C1CC(C)(C)CC3=O)C(=O)CC(C)(C)C2`, the growth inhibition in experiment [1] is -18.6%; in experiment [2] it was -12.9%; in experiment [3], -20.1%; in experiment [4], -4.25%; in experiment [5], -27.6%; in experiment [6] it was -34.7%.

Consider `C=CCNC(=O)C[n+]1cccc(C(=O)Nc2ccccc2)c1`, for which the growth inhibition in experiment [1] was 1.65%; in experiment [2] it was -18.2%; in experiment [3], 5.4%; in experiment [4] it was 23.2%; in experiment [5], 5.95%; in experiment [6] it was -0.95%.

With `CCCCNS(=O)(=O)c1ccc(C)cc1`, the growth inhibition in experiment [1] is -24.6%; in experiment [2] it was -26.4%; in experiment [3] it was -23%; in experiment [4], -42.7%; in experiment [5] it was -22%; in experiment [6], -21.3%.

In the case of `O=C1NC(=S)N(c2ccccc2)C1=O`, the growth inhibition is -19.4% in experiment [1]; -7.65% in experiment [2]; -24.2% in experiment [3]; -30.2% in experiment [4]; -2.5% in experiment [5]; -11.8% in experiment [6].

As to `CC(=O)OC(C[N+]1(C)CCCCCC1)C[N+]1(C)CCCCCC1`, the growth inhibition in experiment [1] was -34.6%; in experiment [2] it was -4.8%; in experiment [3], -17.8%; in experiment [4], -27.6%; in experiment [5], 7.95%; in experiment [6], -11.2%.

Take `O=C1OC2(c3ccc(O)cc3Oc3cc(O)ccc32)c2ccccc21`: the growth inhibition in experiment [1] was 6.6%; in experiment [2], 0.55%; in experiment [3], 10.2%; in experiment [4], 26.7%; in experiment [5], -0.05%; in experiment [6], -1.2%.

In the case of `Cc1cc(/C=N/N2CCN(/N=C/c3cc(C)n(-c4ccccc4)c3C)CC2)c(C)n1-c1ccccc1`, the growth inhibition was 2.5% in experiment [1]; -9.15% in experiment [2]; -2.7% in experiment [3]; -27.9% in experiment [4]; -2.95% in experiment [5]; -13.6% in experiment [6].

`CCC(=N\NC(=S)NC)/C(C)=N\NC(=S)NC`: the growth inhibition was -8.3% in experiment [1]; -6.4% in experiment [2]; -6.5% in experiment [3]; -36.1% in experiment [4]; 9.1% in experiment [5]; -14.2% in experiment [6].

For `CC(=O)OCC(OC(C)=O)C(OC(C)=O)C(OC(C)=O)c1cnn(-c2ccccc2)n1` (stereo not given), the growth inhibition in experiment [1] is 4.05%; in experiment [2], 12.7%; in experiment [3], -20%; in experiment [4], -22.8%; in experiment [5], 5.6%; in experiment [6], 6%.

With `Cc1ccc(-c2n[nH]c(CC#N)n2)cc1`, the growth inhibition in experiment [1] was 5.55%; in experiment [2], 1.6%; in experiment [3], -4.6%; in experiment [4], -12.7%; in experiment [5], -1.55%; in experiment [6], 18.7%.

Consider `Ic1ccc(N=Nc2ccccc2)cc1`, for which the growth inhibition in experiment [1] was -8%; in experiment [2], -11.9%; in experiment [3], -5.35%; in experiment [4], -70.3%; in experiment [5], 25.3%; in experiment [6], -12.5%.
